Shown are actives, neighbours in structure and some others; about 1.7% of the full set was active somewhere.
F508del corr – F508del CFTR correction, initial screen, CFBE line, single point; CFBE cells, YFP halide quenching; stimulated with forskolin plus potentiator P3; % fluorescence drop versus neutral controls; activity (quench increase), % at 7.58 µM; hit rate 0.36% among 350,000; AID 720511, 2013;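 active = mean added fluorescence quench of at least 8% versus neutral control, with both replicates also reaching 8%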;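 note: cells transiently co-express mutant CFTR-F508del with the halide-sensitive YFP; corrector assay measuring rescue of mutant channel to the surface after 24 h compound exposure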
Vif inh – HIV Vif self-association inhibitors, primary screen, imaging, HEK293T, single point; HEK293T cells, Vif self-association by quenched fluorescence, 24 h; inhibition, % at 7.49 µM; hit rate 0.35% among 340,000; AID 602346, 2012; in the data active = inhibition above about 50%, passing the limit was not always enough
FGF22 binding – binders of human FGF22 protein, primary screen, FGF22 synaptogenesis inhibitor project, biophysical, thermal shift, single point; activity (Tm shift, normalised), % at 9.99 µM; hit rate 1.5% among 340,000; AID 651658, 2012; recombinant FGF22 thermal shift, SYPRO orange fluorescence; percent of sucrose octasulfate shift, DMSO zero; Fibroblast growth factor 22 (Homo sapiens), Q9HCT0;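 active = mean Tm shift, scaled 0 neutral to 100 positive control, at about 1.3% or above, every replicate too, limit read from the data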
Target sequence (Q9HCT0 whole entry, looked up): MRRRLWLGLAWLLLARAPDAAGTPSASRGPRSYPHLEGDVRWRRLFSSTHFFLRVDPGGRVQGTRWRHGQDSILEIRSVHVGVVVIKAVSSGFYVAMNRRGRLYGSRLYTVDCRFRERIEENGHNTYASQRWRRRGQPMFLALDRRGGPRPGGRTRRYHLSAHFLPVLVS
Hits are given with their value.

C[C@H]1CCCCO[C@@H](CN(C)C(=O)C2CCCCC2)[C@@H](C)CN([C@@H](C)CO)C(=O)c2cc(NC(=O)Nc3ccc(C(F)(F)F)cc3)ccc2O1 was read as F508del corr 10 and FGF22 binding inactive.
`CO[C@H]1CN(C)C(=O)c2cc(NC(C)=O)ccc2OC[C@@H](C)N(Cc2ccccc2C(=O)O)C[C@@H]1C` gave F508del corr inactive and FGF22 binding inactive.
C[C@@H]1CCCCO[C@H](CN(C)C(=O)c2ccccc2)[C@H](C)CN([C@@H](C)CO)C(=O)c2cc(NS(=O)(=O)c3cn(C)cn3)ccc2O1 was read as F508del corr inactive.
Screening CN(C)/C=C/C(=O)c1ccc(Br)s1 returned F508del corr inactive, Vif inh inactive and FGF22 binding 43.3.
`CCCNC(=O)N1CC2(CN(Cc3cccc(F)c3)C2)c2c([nH]c3cc(OC)ccc23)[C@@H]1CO` gave F508del corr inactive and FGF22 binding inactive.
COP(=O)(OC)c1nc(-c2cccc3ccccc23)oc1NCc1ccccc1 was read as Vif inh inactive.
For CSc1ccc(CNc2nnnn2C)cc1 the results were F508del corr inactive, Vif inh inactive and FGF22 binding 42.9.
CN1C(=O)c2cc(NC(=O)c3cccc(F)c3)ccc2OC[C@@H]2O[C@H](CC(=O)NCc3ccccc3)CC[C@H]21 was read as F508del corr inactive and FGF22 binding inactive.
CN(Cc1nc2ccccc2n1C)S(=O)(=O)c1ccc(Cl)cc1 was read as Vif inh 50.
COc1ccc(CNC(=O)CSc2nc(C)cs2)cc1 was read as Vif inh inactive and FGF22 binding 43.
For CCCC(=O)Nc1ccc2c(c1)C(=O)N(C)C[C@@H](OC)[C@H](C)CN(CC1CCCC1)[C@@H](C)CO2 the results were F508del corr inactive.
`CN(C)CCCNC(=O)[C@@H]1[C@@H](CO)[C@@H]2Cn3c(ccc(-c4cccc(C(=O)N(C)C)c4)c3=O)[C@H]1N2` gave F508del corr inactive and FGF22 binding inactive.
`CC(C)[C@H](NC(=O)Nc1ccc(Oc2ccccc2)cc1)C(=O)O` gave Vif inh inactive.
`O=C(C[C@H]1C[C@@H]2c3cc(NC(=O)c4ccc5c(c4)OCO5)ccc3O[C@@H]2[C@@H](CO)O1)NCc1cccc(F)c1` gave F508del corr inactive and FGF22 binding inactive.
`COc1cccc(-c2noc(-c3cccs3)n2)c1` gave Vif inh inactive.
O=C(Nc1cccc(Cl)c1)N[C@@H]1CC[C@H](CCNC(=O)C2CCC2)O[C@@H]1CO was read as F508del corr inactive and FGF22 binding inactive.
O=C(N/N=C/c1cccnc1)c1cc2ccccc2o1 was read as F508del corr inactive, Vif inh inactive and FGF22 binding inactive.
`O=C(C[C@H]1CC[C@@H](NC(=O)C2CC2)[C@@H](CO)O1)NCc1ccncc1` gave F508del corr inactive and FGF22 binding inactive.
For CC(C)NC(=O)N(C)C[C@H]1OCCCC[C@@H](C)Oc2ccc(NS(C)(=O)=O)cc2C(=O)N([C@@H](C)CO)C[C@@H]1C the results were F508del corr inactive and FGF22 binding inactive.
Screening C[C@@H]1CN([C@@H](C)CO)C(=O)c2cc(C#C[C@@H](C)O)cnc2O[C@H]1CN(C)C(=O)Nc1ccc(F)cc1 returned F508del corr inactive and FGF22 binding inactive.
CCN(CC)CCNC(=O)C12CC3CC(C)(CC(C)(C3)C1)C2 was read as Vif inh 68.4.
`Cc1ccc(S(=O)(=O)N[C@H]2C=C[C@@H](CC(=O)NCc3ccccc3F)O[C@@H]2CO)cc1` gave F508del corr inactive and FGF22 binding inactive.
COc1ccc2c3c(n(C)c2c1)[C@H](CO)NCC31CCN(Cc2cc(-c3ccccc3)on2)CC1 was read as F508del corr 12.0.
Screening CCCC(=O)NC1=C(Cl)C(=O)c2ccccc2C1=O returned F508del corr 45.0, Vif inh 97.9 and FGF22 binding inactive.
COc1ccc(Nc2nc(Cl)nc(Nc3ccc(OC)cc3)n2)cc1 was read as F508del corr inconclusive, Vif inh inactive and FGF22 binding 43.
Screening O=[N+]([O-])c1ccc(N2CCN(Cc3ccccc3)CC2)s1 returned F508del corr inactive, Vif inh inactive and FGF22 binding inactive.
O=C(NC1CCCC1)[C@@H]1[C@@H](CO)[C@@H]2Cn3c(ccc(-c4ccccc4F)c3=O)[C@H]1N2C(=O)CC1CC1 was read as FGF22 binding inactive.
For CCCc1nn2c(-c3ccccc3)nnc2o1 the results were F508del corr inactive, Vif inh inconclusive and FGF22 binding 43.
`CCN(C[C@H]1N[C@@](C)(C(=O)OC)[C@H]2C(=O)N(C)C(=O)[C@@H]12)C(C)=O` gave F508del corr inactive, Vif inh inactive and FGF22 binding 43.5.

Screens deposited in PubChem BioAssay by Broad Institute.
